Only some compounds are listed: those with a hit (about 11% of all), similar ones and a draw of the others.
ALDH1A1 block: inhibitors of human aldehyde dehydrogenase 1A1; AID 1030; P00352; 220,000 compounds, 7.3% hits; Potency, µM (series often up to 75.3 µM), most hits filed as inhibitors; Purified ALDH1A1, NADH fluorescence, propionaldehyde substrate; active means well fitted inhibition curve with a large enough effect, not every such curve was filed as active; inconclusive means small, poorly fitted or top-dose-only effect, or another doubt; inactive means no such curve, though single readings can be large or run the other way
NPSR antag: neuropeptide S receptor (human) antagonism, cAMP; Potency, µM (series often up to 38.3 µM), usual class: inhibitors; Q6W5P4; AID 1461; 220,000 compounds, 1% hits; CHO-NPSR cells, cAMP TR-FRET, antagonist mode; further: nearly all actives have a fitted effect of over 50% in size
Target sequence (Q6W5P4 whole entry, looked up): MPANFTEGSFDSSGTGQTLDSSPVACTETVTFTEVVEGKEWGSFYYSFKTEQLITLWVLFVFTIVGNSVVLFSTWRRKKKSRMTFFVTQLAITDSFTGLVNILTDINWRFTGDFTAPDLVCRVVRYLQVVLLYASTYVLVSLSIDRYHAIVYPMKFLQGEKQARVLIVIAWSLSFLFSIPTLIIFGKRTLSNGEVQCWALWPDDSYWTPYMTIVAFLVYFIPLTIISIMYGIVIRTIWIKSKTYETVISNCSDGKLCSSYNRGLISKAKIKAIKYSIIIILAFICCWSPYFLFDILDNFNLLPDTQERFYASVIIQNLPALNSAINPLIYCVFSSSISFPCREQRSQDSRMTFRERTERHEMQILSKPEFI
PNC inhibitor: perinucleolar compartment assembly inhibition | PC3M PTB-GFP, PNC prevalence imaging, 16 h; stronger effect = lower value | activity change (PNC), negative = inhibition, % at 10 µM | 140,000 compounds, 3.1% hits | AID 2417;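 active means readout at or below -70, meaning at least 70% loss of cells showing the perinucleolar compartment, a nuclear body marking cancer cells; inconclusive means readout between -30 and a set limit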
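PC3M cells stably expressing PTB-GFP, 750–1000 cells/well, treated 16 h at 37 °C with compound (23 nl of library stock), in duplicate. After paraformaldehyde fixation and Hoechst stain, imaged at 20x; PNC prevalence scored by image analysis.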
IMPase Li cell: membrane-permeable IMPase blocker, potentiated with lithium; CHO-M1 cells, IP1 TR-FRET (IP-One), carbachol + lithium; Potency, µM (top dose mostly 59.4 µM), most hits filed as inhibitors; 210,000 compounds, 0.35% hits;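 further: IP1 builds up when IMPase is blocked and the TR-FRET signal falls; nearly all actives have a fitted effect of over 50% in size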
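Concentration–response in CHO-M1 cells, lithium-potentiated; 30 min at 37C. IP1 detected by competitive TR-FRET after 10 min lysis at RT. Hill-fitted AC50.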
HPGD block: HPGD (human) dehydrogenase inhibition; Potency, µM, usual class: inhibitors; purified HPGD, NADH fluorescence kinetic, PGE2 substrate; AID 894; 150,000 compounds, 4.3% hits; active means well fitted inhibition curve with a large enough effect, not every such curve was filed as active; inconclusive means small, poorly fitted or top-dose-only effect, or another doubt; inactive means no such curve, though single readings can be large or run the other way
Target sequence (P15428 whole entry, looked up): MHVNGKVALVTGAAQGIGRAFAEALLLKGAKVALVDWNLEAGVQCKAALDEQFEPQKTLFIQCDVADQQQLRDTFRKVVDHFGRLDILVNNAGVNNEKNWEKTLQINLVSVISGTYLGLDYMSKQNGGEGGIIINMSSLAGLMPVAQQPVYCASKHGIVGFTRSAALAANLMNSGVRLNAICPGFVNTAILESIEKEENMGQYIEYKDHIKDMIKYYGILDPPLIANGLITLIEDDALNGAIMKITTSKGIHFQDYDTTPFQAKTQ
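20 nM HPGD preincubated 15 min at room temperature with compound in 50 mM Tris-HCl pH 8, 0.01% Tween 20. Started with 1 mM NAD+ and 30 uM prostaglandin E2; NADH fluorescence (360/450 nm) read 5 times over 30-s intervals, last minus first.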
IMPase inh: cell-permeable inhibitors of inositol monophosphatase (IMPase); 120,000 tested, under 10 active; CHO-M1 cells, IP1 accumulation, HTRF TR-FRET ratio; inhibition (IP1 accumulation), % at 46.1 µM; active means well fitted curve in the direction sought with a large enough effect in the signal ratio, not every such curve was filed as active; inconclusive means small, poorly fitted or top-dose-only effect, or a change in a side signal; inactive means no such curve, though single readings can be large or run the other way; the % refers to the signal ratio;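 further: cells stimulated with carbachol in lithium chloride buffer; higher means more IMPase inhibition seen as more IP1 and lower FRET ratio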
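CHO-M1 cells (CHO stably expressing M1 receptor), compound up to 46 uM final, stimulated with carbachol (50 uM as added) in buffer with 50mM LiCl, pH 7.4, 30 min at 37C. Cytosolic IP1 read by TR-FRET; AC50 from Hill fits.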
A number is an active result; [ ] = dose if it differs, or a comment. Unless noted, the call rests on the fitted dose curve; in most records, active means well fitted curve in the direction sought with a large enough effect; inconclusive means small, poorly fitted or top-dose-only effect, or another doubt; inactive means no such curve, though single readings can be large; an effect the other way counts as inactive or inconclusive.

How did CC1CCCC(NC(=O)CCC(=O)c2ccc(F)cc2)C1C (configuration not stated) do in these assays?
ALDH1A1 block: 16µM; NPSR antag: inactive

What do the screens show for `N[C@@H](Cc1ccccc1)c1nnc2sc(SCc3ccccc3)nn12`?
ALDH1A1 block: 28.2µM; NPSR antag: inactive; PNC inhibitor: inactive; IMPase Li cell: inactive; HPGD block: 28.2µM; IMPase inh: inconclusive

Results for Nc1ccc(C(=O)OCC(=O)N2c3ccccc3Sc3ccccc32)cc1[N+](=O)[O-] ?
ALDH1A1 block: inactive; NPSR antag: inactive; PNC inhibitor: inconclusive; IMPase Li cell: inactive; HPGD block: inactive

Results for O=C(COC(=O)c1cccc(S(=O)(=O)N2CCOCC2)c1)Nc1nc(-c2ccccc2Cl)cs1 ?
ALDH1A1 block: inactive; NPSR antag: inactive; PNC inhibitor: inactive; IMPase Li cell: inactive; HPGD block: inactive; IMPase inh: inactive

What do the screens show for `COC(=O)CSC1=C(C#N)C(c2ccc3c(c2)OCO3)C2=C(CCCC2=O)N1` (configuration not stated)?
ALDH1A1 block: inactive; NPSR antag: inactive; PNC inhibitor: inactive; IMPase Li cell: inactive; HPGD block: inactive; IMPase inh: inactive

What do the screens show for `CCCC(C(=O)NC1CCCCC1)N(Cc1ccco1)C(=O)CNS(=O)(=O)c1ccccc1` (configuration not stated)?
ALDH1A1 block: 10µM; NPSR antag: inactive; PNC inhibitor: inactive; IMPase Li cell: inactive; HPGD block: inactive; IMPase inh: inactive

What do the screens show for `CNC(=O)/C(C#N)=C/c1ccc(-c2ccc(OC)cc2[N+](=O)[O-])o1`?
ALDH1A1 block: inactive; NPSR antag: inactive; PNC inhibitor: inactive; IMPase Li cell: inactive; HPGD block: 7.08µM; IMPase inh: inactive[1.84 µM]

How did CCN(CC)CCNC(C(=O)Nc1ccc([N+](=O)[O-])cc1Br)c1ccccc1 (configuration not stated) do in these assays?
ALDH1A1 block: inactive; NPSR antag: inactive; PNC inhibitor: -104; IMPase Li cell: inactive; HPGD block: inactive

How did CCOc1ccc2nc(SC3CC(=O)N(c4cccc(OC)c4)C3=O)sc2c1 (configuration not stated) do in these assays?
ALDH1A1 block: 20µM; NPSR antag: inconclusive; PNC inhibitor: inconclusive; IMPase Li cell: inactive; HPGD block: inactive

What do the screens show for `CNC(=S)N(Cc1cc2ccc(OC)cc2[nH]c1=O)CC1CCCO1` (configuration not stated)?
ALDH1A1 block: inconclusive; NPSR antag: inactive; IMPase Li cell: inactive

What do the screens show for `Nc1ccc(C(=O)OCC(=O)N2CCc3ccccc3C2)cc1[N+](=O)[O-]`?
ALDH1A1 block: inactive; NPSR antag: inactive; PNC inhibitor: inactive; IMPase Li cell: inactive; HPGD block: 13µM

What do the screens show for `O=C(CCl)N(c1ccccc1)c1c[nH]c2ccccc12`?
ALDH1A1 block: inconclusive; NPSR antag: inactive; PNC inhibitor: inactive; IMPase inh: inactive

Results for CC(SC(=S)N1CCCC1)C(=O)O (configuration not stated) ?
ALDH1A1 block: inactive; NPSR antag: inactive; IMPase Li cell: inactive

How did O=C(c1ccco1)N(Cc1ccccc1)c1cccc([N+](=O)[O-])c1 do in these assays?
ALDH1A1 block: 20µM; NPSR antag: inactive; IMPase Li cell: inactive

What do the screens show for `Cc1ccc(OCCn2cc(/C=N/NC(=O)c3ccncc3)c3ccccc32)cc1`?
ALDH1A1 block: inactive; NPSR antag: inactive; PNC inhibitor: inconclusive; IMPase Li cell: inactive; HPGD block: inactive

Results for COc1ccc(C[C@@H]2CN3C(=NC[C@@H]3C)N2C[C@H](C)NC(=O)CCC2CCCCC2)cc1 ?
ALDH1A1 block: 7.08µM; NPSR antag: inactive; IMPase Li cell: inactive

How did O=c1c2cc(NC(=S)NC3CCCC3)ccc2nc2n1CCCCC2 do in these assays?
ALDH1A1 block: inactive; NPSR antag: inactive; IMPase Li cell: inactive

How did COc1cccc(-c2nnc(SCC3CNC(=O)O3)n2-c2ccc(Cl)cc2)c1 (configuration not stated) do in these assays?
ALDH1A1 block: 0.63µM; NPSR antag: inactive; PNC inhibitor: inactive; IMPase inh: inactive

What do the screens show for `CCc1[nH]c(=O)[nH]c1C(C)S(=O)(=O)c1ccc(C)cc1` (configuration not stated)?
ALDH1A1 block: 31.6µM; NPSR antag: inactive; IMPase Li cell: inactive

What do the screens show for `Cc1ccnc(NC(=O)C2CCN(S(=O)(=O)c3cccc4nsnc34)CC2)c1`?
ALDH1A1 block: inactive; NPSR antag: inactive; PNC inhibitor: inconclusive; IMPase Li cell: inactive; HPGD block: inactive; IMPase inh: inactive

What do the screens show for `Cc1ccc(OCCCC(=O)Nc2ccccc2C(F)(F)F)cc1`?
ALDH1A1 block: inactive; NPSR antag: inactive; PNC inhibitor: inactive; IMPase Li cell: inactive; HPGD block: inactive; IMPase inh: inactive

Results for O=S(c1ccc2ccccc2c1)c1cnns1 (configuration not stated) ?
ALDH1A1 block: inconclusive; NPSR antag: 10µM; PNC inhibitor: inactive; IMPase Li cell: inactive; HPGD block: inactive; IMPase inh: inactive

What do the screens show for `COc1cc(NCCC(=O)c2cccs2)c(OC)cc1Cl`?
ALDH1A1 block: 1.4µM; NPSR antag: inactive; IMPase Li cell: inactive

What do the screens show for `O=C1CS/C(=N/N=C/c2c[nH]c3ccccc23)N1`?
NPSR antag: inactive

What do the screens show for `O=C1OC(/C=C/c2ccc(Cl)cc2Cl)=NC/1=C\c1cccs1`?
ALDH1A1 block: 3.16µM; NPSR antag: inactive; PNC inhibitor: inactive; IMPase Li cell: inactive; HPGD block: inactive

How did NC(=S)Nc1cccc2cnccc12 do in these assays?
ALDH1A1 block: inactive; NPSR antag: inactive; PNC inhibitor: inactive; IMPase Li cell: inactive; HPGD block: inactive; IMPase inh: inactive

Results for Cc1ccc2nc(C(F)OC(F)(F)F)[nH]c2c1 (configuration not stated) ?
ALDH1A1 block: 0.71µM; NPSR antag: inconclusive; PNC inhibitor: inactive; IMPase Li cell: inactive; HPGD block: inconclusive; IMPase inh: inactive

What do the screens show for `COc1cc(C2C(C#N)=C(N)Oc3cc(C)oc(=O)c32)ccc1OC(=O)N1CCOCC1` (configuration not stated)?
ALDH1A1 block: inactive; NPSR antag: inactive; PNC inhibitor: inactive; IMPase Li cell: inactive; HPGD block: inactive; IMPase inh: inactive

What do the screens show for `CC(C)(C)Nc1ncnc2c1cnn2-c1ccccc1`?
ALDH1A1 block: inactive; NPSR antag: inactive; PNC inhibitor: inconclusive; IMPase Li cell: inactive; HPGD block: 25µM; IMPase inh: inactive

How did CCOC(=O)CSc1nnc(CSc2nc3sc4c(c3c(=O)[nH]2)CCCC4)n1-c1ccccc1 do in these assays?
ALDH1A1 block: inactive; NPSR antag: inactive; PNC inhibitor: inactive; IMPase Li cell: inactive; HPGD block: 14.1µM; IMPase inh: inactive

What do the screens show for `COc1ccc(NC(=O)c2ccc(-n3cccn3)c([N+](=O)[O-])c2)cc1`?
ALDH1A1 block: inconclusive; NPSR antag: inactive; IMPase Li cell: inactive
